# Screening results from PubChem BioAssay.
# This is a sample that favours compounds with a hit; in the whole collection about 2.3% have one here.
# FBPA coupling cs: inhibits coupling enzyme system, counter-screen for aldolase hits; coupling enzyme system counterscreen, AmpLite Red fluorescence; activity change, negative = inhibition, % at 58.2 µM, hits read low; 290,000 compounds, 0.67% hits; in the data active = activity change below about -30%
#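 Final compound at 57.5 uM, incubated 10 min at RT with coupling enzyme reagent (glyceraldehyde-3-phosphate), then 20 min with substrate and AmpLite Red detection. Fluorescence read at 525/598 nm; tests interference with the coupling assay, not aldolase inhibition.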
# Tau ThT inhib: blocks human tau fibril formation measured by thioflavin T; P10636; recombinant tau K18 P301L, heparin-induced fibrillization, ThT fluorescence; Potency, µM (doses to about 57.4 µM), inactives show at the top dose activity, negative = inhibition, most hits filed as inhibitors; 270,000 compounds, 2.1% hits; AID 1460; also: potency is read from the fitted curve at half-maximal effect; nearly all actives have a fitted effect of over 55% in size
# Target sequence (P10636 561-689 P618L limits assumed): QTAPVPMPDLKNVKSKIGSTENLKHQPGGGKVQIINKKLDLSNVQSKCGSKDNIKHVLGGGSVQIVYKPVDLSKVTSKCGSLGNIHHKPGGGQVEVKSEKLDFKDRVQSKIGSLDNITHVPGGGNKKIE
#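 ThT emission at 510 nm, taken 1 hr after adding 30 uM dye, quantifies aggregates formed when 20 uM heparin acts on human tau K18 P301L for 6 hr at 37 C.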
# Tau fibril FP: tau fibrillization inhibition (FP) | K18 P301L tau heparin fibrillization, Alexa594 FP, 6 h | Potency, µM (series often up to 57.7 µM), for the others: at the top dose activity, negative = inhibition, usual class: inhibitors | 280,000 compounds, 0.39% hits; also: potency is read from the fitted curve at half-maximal effect; nearly all actives have a fitted effect of over 55% in size
#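 Quantitative HTS format: compounds meet 15 uM recombinant K18 P301L tau and Alexa 594-tau tracer in 100 mM sodium acetate pH 7; 20 uM heparin triggers fibrillization at 37 C over 6 hr; FP gives the signal.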
# USP1-UAF1 inh: blocks the human USP1/UAF1 deubiquitinase complex | 390,000 compounds, 0.23% hits | recombinant USP1/UAF1, Ub-Rhodamine cleavage fluorescence | Potency, µM (highest dose often 57.1 µM), for inactives: at the highest dose activity change, negative = inhibition, hits mostly inhibitors | O94782; also: potency is read from the fitted curve at half-maximal effect; nearly all actives have a fitted effect of over 60% in size
#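 Step one: compound is pinned into 1nM USP1/UAF1 in HEPES pH 7.8 buffer with TCEP. Step two: 15 min room-temperature incubation. Step three: Ub-Rho (150nM final) starts cleavage, tracked by fluorescence over six one-minute reads.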
# Tau fluor counter: counter-screen for tau fibril formation inhibitors; tau K18 P301L Alexa594 fluorescence, heparin fibrillization; Potency, µM (top dose mostly 57.7 µM), for inactives: top-dose activity change, negative = decrease; 280,000 compounds, 0.93% hits; also: potency is read from the fitted curve at half-maximal effect; nearly all actives have a fitted effect of over 55% in size
#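 Human tau K18 P301L (15 uM unlabeled, 0.24 uM Alexa 594-labeled) in 100 mM sodium acetate pH 7 with 20 uM heparin, 6 hr at 37 C. ThT 30 uM added, 1 hr ambient; Alexa 594 FP and total fluorescence read at 555/632 nm.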
# * = called active by the depositor; ? = inconclusive; / = no result given; [ ] = dose if it differs, or a comment. Unless noted, calls follow the shape of the dose curve; as a rule, active = well fitted curve in the direction sought with a large enough effect; inconclusive = small, poorly fitted or top-dose-only effect, or another doubt; inactive = no such curve, though single readings can be large; an effect the other way counts as inactive or inconclusive. % is scaled to controls: 0 for no effect and ±100 for the full control effect.
SMILES,FBPA coupling cs,Tau ThT inhib,Tau fibril FP,USP1-UAF1 inh,Tau fluor counter
COc1ccc(C(=O)c2ccc(O)cc2)c(O)c1O,-10,?,?,/,?
COc1cccc2c1C(=O)c1c(O)c3c(c(O)c1C2=O)C[C@](O)(C(C)=O)C[C@H]3O[C@@H]1C[C@@H](N)[C@@H](O)[C@@H](C)O1,/,/,/,13µM*,/
CN(C(=O)c1cccc(NC(=O)Cc2ccc(NC(=O)C3CCCN(C(=O)CCc4ccccc4)C3)cc2)c1)C1CCCCC1 (centres undefined),/,/,/,-26%,/
O=S(=O)(c1ccc2nc(-c3ccccc3)[nH]c2c1)N1CCN(c2ccc(Cl)cc2)CC1,-1,7%,?,-7%,?
CC(=O)N1CCc2cc(S(=O)(=O)NC(CC(C)C)C(=O)Nc3cc(C)cc(C)c3)ccc21 (centres undefined),/,-6%,0%,?,-13%
Cc1nc(NC(=O)c2ccco2)sc1-c1csc(Nc2ccc(Cl)cc2)n1,3,7.1µM*,10%,11%,?
Cc1cc(C)c(S(=O)(=O)NCCc2csc3nc(-c4ccc(Cl)cc4)nn23)c(C)c1,/,-6%,?,-19%,?
Cc1[nH]c2ccccc2c1C(C[N+](=O)[O-])c1ccco1 (centres undefined),-9,?,-3%,-15%,?
Cc1cccc(NC(=O)c2nc[nH]c2C(=O)N[C@@H](Cc2ccccc2)C(=O)OCc2ccccc2)c1,2,?,11µM*,-16%,?
Oc1ccc2ccccc2c1C=Nc1ccc(N2CCOCC2)cc1,-14,5µM*,-9%,?,?
COc1cccc(NC(=O)Nc2cccnc2)c1,1,6%,-4%,-16%,-6%
CC(C)(C)c1ccc(CN2N=Nc3ccccc3S2(=O)=O)cc1,-49*,?,7%,-20%,-4%
CCOC(=O)C1CCC(CN(Cc2ccc(OC)cc2)S(=O)(=O)c2ccc(C)cc2)CC1 (centres undefined),/,-6%,-8%,-10%,-17%
Cc1ccc2c(=O)c3ccccc3n(CCCN)c2c1C,0,-5%,-3%,/,-6%
Cc1cc(Br)ccc1NC(=O)c1sc2ncn(Cc3ccccc3Cl)c(=O)c2c1C,/,-9%,-8%,-12%,-12%
CN(Cc1ccccc1)C(=O)[C@H](Cc1ccc2ccccc2c1)NC(=O)[C@@H]1CCCN1C(=O)Nc1ccccc1[N+](=O)[O-],0,?,14%,/,-27%
C=C(C)C(=O)/C=C/CCC/C=C/C(=O)OCC,0,-17%,-14%,/,-11%
Cc1c(Cl)cccc1-n1ncc(C(=O)N2CCN(C)CC2)c1C1CCN(C(=O)OC(C)(C)C)CC1,/,1%,0%,-12%,-4%
COc1ccc(NC(=O)/C(C#N)=C\c2ccc(N3CCOCC3)o2)cc1,0,13µM*,17%,?,?
CN1c2cccc3cccc(c23)N(C)C1(C)C,-33*,?,-6%,?,?
Cc1ccccc1Nc1c(-c2ccc(O)cc2)nc2c(C)cccn12,/,?,8%,?,25µM*[quencher]
Cc1ccc(CN=Cc2[nH]c3ccc(Br)c(Cl)c3c2O)cc1,-40*,?,3%,?,-20%
Nc1n[nH]c(C2CC2)c1N=Nc1ccc(Cl)c(Cl)c1,-2,13µM*,?,-4%,13µM*[quencher]
COc1ccc(OC)c(S(=O)(=O)Nc2ccc(O)c3ccccc23)c1,-58*,25µM*,?,-13%,28µM*[quencher]
CCN(C(=O)Cn1nc(Cc2cccnc2)c2ccccc2c1=O)c1cc(C)ccc1C,/,-5%,5%,9%,-4%
SMILES,FBPA coupling cs,Tau ThT inhib,Tau fibril FP,USP1-UAF1 inh,Tau fluor counter
CN1C(=O)CC(Nc2cccc3cccc(N)c23)C1=O (centres undefined),-41*,?,?,?,?
Cc1ccc(S(=O)(=O)C2CS(=O)(=O)CC2O)cc1 (centres undefined),1,6%,7%,-11%,6%
CC1CCC(C(C)C)C(OC(=O)COC(=O)c2cc(O)ccc2N)C1 (centres undefined),-4,-14%,?,-22%,11µM*[quencher]
COc1ccc([N+](=O)[O-])cc1/C=N/NC(=O)CNC(=O)C(c1ccccc1)c1ccccc1,-30*,-12%,8%,-22%,?
Cc1cc2c(NC(=O)CCCC(=O)O)cccc2nn1,-3,/,-2%,-7%,-3%
COc1ccc(N2CCN(C(=O)CN3C(=O)CSc4c3c(C)nn4-c3ccccc3)CC2)cc1,/,-6%,-2%,-22%,-10%
Cc1[nH]c2ccccc2c1CCNC(=O)c1ccc2c(c1[N+](=O)[O-])C(=O)c1ccccc1C2=O,-29,?,1%,-1%,8.9µM*[quencher]
COc1cc(/C=N/Nc2ccc(Cl)c(C(=O)O)c2)ccc1OC(=O)c1ccccc1F,4,/,/,-25%,/
CCCc1ccc(C2Sc3ccccc3NC3=C2C(=O)c2ccccc23)cc1 (centres undefined),/,?,?,-16%,3.2µM*[quencher]
Cc1ccc(C(=O)NCC(=O)OC(C)C(=O)NC2CCCCC2C)cc1C (centres undefined),/,/,/,-22%,/
COc1cccc(Nc2ccc(Nc3cccc(OC)c3)nn2)c1,-1,?,9%,-21%,13µM*[quencher]
O=C(O)CC/C(=C\c1ccc(N2CCCC2)c([N+](=O)[O-])c1)c1nc2ccccc2s1,2,4.5µM*,-12%,-25%,-24%
Cc1cc(C)cc(NCc2nnc3n2CCCCC3)c1,/,?,-4%,?,-16%
CC(=O)NC(=S)Nc1ccc(NC(=S)NC(=O)c2cccs2)cc1,/,/,/,-15%,/
Clc1ccc(NNc2ccnc3cc(Cl)ccc23)cc1,-1,3.2µM*,-9%,-27%,?
O=[N+]([O-])c1cc(C(F)(F)F)ccc1NCCc1c[nH]c2ccc(O)cc12,2,18µM*,0%,-12%,28µM*[quencher]
C=CCCO[C@@H]1O[C@@H](C)[C@H](O)C[C@H]1O,/,/,/,-20%,/
Cc1cccc(-c2nc(Nc3cccc(O)c3)c3ccccc3n2)c1,-2,/,/,-16%,/
CCOc1ccc(C(=O)NC(=S)Nc2ccc(N3CCCCC3)cc2)cc1[N+](=O)[O-],1,3.5µM*,17%,-13%,?
COCCCn1[nH]c2c3c(ccc2c1=O)C(=O)c1ccccc1C3=O,-49*,?,0%,-22%,?
CC(=O)OCCNc1cc(SCc2ccco2)c2nonc2c1[N+](=O)[O-],-10,7.1µM*,?,-5%,7.9µM*[quencher]
Clc1ccc2[nH]c3c(c2c1)CCc1cn[nH]c1-3,-1,?,-13%,-5%,8.9µM*[quencher]
COc1ccc2[nH]cc(CCNc3nc(-c4ccc(C(=O)N(C)C)cc4)nc4ccccc34)c2c1,-5,?,3%,/,16µM*[quencher]
COc1cccc(CNC(=O)CCc2c(C)nc3c(c(C)nn3-c3ccc(C)c(C)c3)c2C)c1,/,4%,-2%,-6%,?
COc1ccc(Nc2cc(C(=O)NCCCN(C)C3CCCCC3)c3ccccc3n2)c(OC)c1,/,?,4%,-9%,?
